Results: PubChem BioAssay (NCI)
About 83,000 compounds went through this panel and 20% of them were active in at least one assay; those are over-represented in the sample as a whole.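 Cell lines were cultured in 96-well plates, exposed to a single compound concentration, and assessed for percent growth 48 hours later.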 Activity calls are given as the source filed them. The calls were made as follows: active = growth percent below 10; inactive = the rest.

tested on: UACC-257 melanoma; assay: NCI-60 one-dose screen, 48 h (100 = growth as untreated, 0 = no growth, -100 = all killed); conditions: 10 µM unless noted

| Compound | growth |
| --- | --- |
| CNCc1cccc2c1OCCOCCOCCN(CCN1CCOCC1)S(=O)(=O)c1ccc(cc1)-c1cnc(N)c(n1)C(=O)N2 | 98.7% (inactive) |
| Cc1cnc(-c2ccc(-c3ccc(NC(=O)Nc4c(F)cc(F)cc4F)cc3F)c3c2C(=O)NC3)[nH]1 | 43.8% (inactive) |
| Cc1cc(C)c(NC(=O)c2sc3nc4c(cc3c2N)CCCCCC4)c(C)c1 | 62.8% (inactive) |
| O=C1NN(c2ccccc2)C(c2ccc3c(c2)OCO3)N2CCC[C@@H]12 (some centres not stated) | 99.2% (inactive) |
| C=C1C(=O)O[C@H]2[C@H]1CC/C(COC(=O)CCCCCCCCC(=O)OC/C1=C/CC[C@@]3(C)O[C@H]3[C@H]3OC(=O)C(=C)[C@@H]3CC1)=C\CC[C@@]1(C)O[C@@H]21 | 24.6% (inactive) |
| COc1ccc(C2N(c3cc(OC)c(OC)c(OC)c3)C(=O)C2(F)F)cc1F (configuration not stated) | 50% (inactive) |
| C=C1C(=O)O[C@H]2[C@H]1CC/C(COC(=O)CCCCCCC(=O)OC/C1=C/CC[C@@]3(C)O[C@H]3[C@H]3OC(=O)C(=C)[C@@H]3CC1)=C\CC[C@@]1(C)O[C@@H]21 | 70.7% (inactive) |
| O=c1nc(-c2ccccc2)c2cc(-c3ccc(N4CCCC4)nc3)ccc2[nH]1 | 88.6% (inactive) |
| O=C(Nc1nc(-c2ccccc2)cs1)c1cc(-c2ccc(Br)cc2)nc2ccccc12 | 56% (inactive) |
| COc1ccc2nc3c(n2c1)C(=O)C(=O)c1ccccc1-3 | -83.2% (active) |
| C=C1C(=O)O[C@H]2[C@H]1CCC(/C=N/c1ncc(Br)cc1N)=C\CC[C@@]1(C)O[C@@H]21 | 22% (inactive) |
| COC(=O)c1ccc(NC(=O)CSc2nc(-c3ccc(F)cc3)nc3ccccc23)cc1 | 102% (inactive) |
| COc1ccc(C2C(c3ccccc3)C(=O)N2c2cc(OC)c(OC)c(OC)c2)cc1I (configuration not stated) | 47.9% (inactive) |
| O=[N+]([O-])c1cccc(CN(Cc2cccc([N+](=O)[O-])c2O)c2ccccc2)c1O | 93.3% (inactive) |
| Nc1c(C(=O)Nc2ccccn2)sc2nc3c(cc12)CCCCCC3 | 49.5% (inactive) |
| C[C@]12CC[C@@H]3c4ccc(O)cc4CC[C@H]3[C@@H]1C[C@H](O)C2 | 78.5% (inactive) |
| COCCOCCOCc1n(Cc2ccc3ccccc3c2)c2ccccc2[n+]1Cc1ccc2ccccc2c1 | -13.1% (active) |
| COc1ccc(C(=O)c2cc(F)c(F)c(OC)c2F)cc1OC(=O)CCl | 72% (inactive) |
| Nc1cccc(C(=O)Nc2ccc3c(O)c(N=Nc4ccc(N=Nc5ccc(S(=O)(=O)O)cc5)cc4)c(S(=O)(=O)O)cc3c2)c1 | 100% (inactive) |

| Compound | growth |
| --- | --- |
| O=C(Nc1ccccc1)NS(=O)(=O)c1c[nH]c(=S)[nH]c1=O | 92.5% (inactive) |
| CC(C)CSc1nc(Nc2ccccc2)c(C#N)c(-c2ccc(F)cc2)n1 | 66.2% (inactive) |
| CC(C)(C#N)c1cc(F)cc(C(=O)Nc2cc(Nc3ncccc3-c3ncnc4nc[nH]c34)ccc2F)c1 | 23.7% (inactive) |
| COc1c(O)cc2oc3cc(O[C@@H]4OC(C)[C@@H](O)[C@H](O)C4O)c(CC=C(C)C)c(O)c3c(=O)c2c1CC=C(C)C (some centres not stated) | 104% (inactive) |
| O=C(CCCC(=O)Nc1ccc(-n2nnc3cc(Cl)c(Cl)cc32)cc1)Nc1ccc(-n2nnc3cc(Cl)c(Cl)cc32)cc1 | 66.5% (inactive) |
| Cn1cc(-c2ccc3c(c2)ncn3-c2ccc(CC(=O)Nc3cc(C(C)(C)C)on3)cc2)cn1 | 67.1% (inactive) |
| CCC1S/C(=N\N=C(/C)c2ccc[nH]2)N(c2ccccc2)C1=O (configuration not stated) | 104% (inactive) |
| CC(=O)ON1CCCC(P(=O)(OCOC(=O)C(C)(C)C)OCOC(=O)C(C)(C)C)C1=O (configuration not stated) | 19.2% (inactive) |
| Cc1cccc(C)c1Nc1nnc(-c2ccc(F)cc2)o1 | 116% (inactive) |
| COc1ccc(C2=NN(c3ccc(S(N)(=O)=O)cc3)C(c3ccc(Cl)cc3)C2)c(O)c1 (configuration not stated) | 57.3% (inactive) |
| CC(=O)Nc1nc2c(c(N)c1C#N)C(c1cccc(Cl)c1)C1=C(CCCC1=O)N2c1sc2c(c1C#N)CCCC2 (configuration not stated) | 54.4% (inactive) |
| C#Cc1ccccc1NC(=O)c1sc2nc3c(cc2c1N)CCCCCC3 | 96% (inactive) |
| C=C(C)[C@@H]1CC[C@]2(C(=O)N3CCN(C)CC3)CC[C@]3(C)[C@H](CC[C@@H]4[C@@]5(C)C/C(=C/c6ccco6)C(=O)C(C)(C)[C@@H]5CC[C@]43C)[C@@H]12 | 48.6% (inactive) |
| CCCCC(=O)Nc1c(C(=O)Nc2ccccc2)sc2nc3c(cc12)C(OC(=O)CCCC)CCC3 (configuration not stated) | 110% (inactive) |
| C#CC[C@@H]1C[C@]2(C)[C@H]3CC[C@@H]4[C@H]5[C@H](C(=C)C)CC[C@]5(C(=O)O)CC[C@@]4(C)[C@]3(C)CC[C@H]2C(C)(C)[C@H]1O | 70.9% (inactive) |
| Cc1ccc(-c2nc(C#N)c(S(=O)(=O)N(C)CCO)o2)cc1 | 77.9% (inactive) |
| FC(F)(F)c1ccc2c(Nc3cccc(C4CC(c5ccccc5)=NN4c4ccc(Cl)cc4)c3)ccnc2c1 (configuration not stated) | 73.8% (inactive) |
| COc1ccc2nc(-c3ccc(OC)c(OC)c3)cc(-c3nnc(SCC(=O)Nc4ccc(/C(C)=N\O)cc4)n3-c3ccccc3)c2c1 | 88% (inactive) |
